The list is not random: actives were taken first. Their share in the collection is about 3.2%.
VACV mCherry inh: qHTS for Stage-Specific Inhibitors of Vaccinia Orthopoxvirus: mCherry Reporter Primary qHTS | Vaccinia virus mCherry reporter infection, fluorescence | Potency, µM (series often up to 36.5 µM), inactives show at the highest dose activity change, negative = inhibition, actives largely listed as inhibitors | 310,000 compounds, 0.63% hits; calls by dose curve; tested in A549 cells; further: nearly all actives have a fitted effect of over 35% in size
Vaccinia Venus: qHTS for Stage-Specific Inhibitors of Vaccinia Orthopoxvirus: Venus Reporter Primary qHTS; Vaccinia virus Venus reporter expression, fluorescence; Potency, µM (doses to about 36.5 µM), without a hit: at the top dose activity change, negative = inhibition, usual class: inhibitors; 330,000 compounds, 0.46% hits; calls by dose curve; tested in A549 cells; further: nearly all actives have a fitted effect of over 30% in size
FMDV antiviral: High Throughput Screening for Foot and Mouth Disease Virus Antivirals; FMDV antiviral cell-based qHTS; Potency, µM (highest dose often 57.9 µM), for the others: at the top dose activity change, negative = inhibition, usual class: inhibitors; 410,000 compounds, 1.2% hits; AID 1159524, 2015; calls by dose curve; tested in HEK293T cells; further: read-out not given here; nearly all actives have a fitted effect of over 45% in size
MARV entry inh: qHTS for inhibitors of binding or entry into cells for Marburg Virus; Potency, µM (series often up to 37.8 µM), for inactives: top-dose activity change, negative = inhibition, hits mostly inhibitors; 300,000 compounds, 1.8% hits; Marburg virus pseudotyped entry inhibition, cell reporter; calls by dose curve; tested in HEK293 cells
LASV entry inh: qHTS for Inhibitors of binding or entry into cells for Lassa Virus | Lassa virus pseudotype entry inhibition, cell reporter | Potency, µM (top dose mostly 37.9 µM), for the others: at the top dose activity change, negative = inhibition, hits mostly inhibitors | 300,000 compounds, 1.2% hits | AID 540256, 2011; calls by dose curve; tested in HEK293 cells; further: nearly all actives have a fitted effect of over 50% in size
* hit, by the source's call; i = inactive; ? = inconclusive; · = no result given; + = active, no number; ! = not active in a repeat; [ ] = remark or other dose. On the % scale 0 is the no-effect control and ±100 the full control effect; potency means the concentration at half of the fitted maximal effect.

SMILES | VACV mCherry inh | Vaccinia Venus | FMDV antiviral | MARV entry inh | LASV entry inh
CCOc1ccc(/C=C2\SC(=S)N(CCC(=O)O)C2=O)cc1 | -13% | -12% | 0.32µM* | ? | -24%[46.1 µM]
CN(C)S(=O)(=O)c1cccc(NC(=O)CSc2nc3c(cc2C#N)C(=O)CC(C)(C)C3)c1 | ? | ? | 20µM* | ? | ?
CC(C)NC(=O)C1CCN(C(=O)c2cc3sccc3n2Cc2ccc(Cl)cc2)CC1 | -6% | -23% | 16µM* | ? | ·
CCCCC(Sc1nc(N)c(NC(=O)c2ccco2)c(=O)[nH]1)C(=O)O (stereo not given) | · | · | -12% | · | ·
Cn1cccc1C(=O)NC(=O)COC(=O)c1ccc(S(C)(=O)=O)c([N+](=O)[O-])c1 | -9% | -9% | 32µM* | ? | ?
COc1ccc(Nc2ncnc3c2cnn3Cc2ccc(C)cc2)cc1 | ? | -22% | 28µM* | ? | ?
Cc1ccc(N2C(=O)NC(=O)/C(=C\C=C\c3ccco3)C2=O)cc1C | -2% | 28% | ? | ? | ?
c1cnc2ccc(-c3ccc4ncccc4c3)cc2c1 | -20% | -26% | -25% | ? | 4.5µM*
O=C(NN1CCOCC1)c1ccc(Cl)s1 | i | -3% | 17% | 2%[46.1 µM] | -12%[46.1 µM]
O=C(Nc1ccccc1)N1CCN(c2nc3ccccc3s2)CC1 | · | · | ? | 9% | 7%
O=C(N/N=C/c1ccc(OC(F)F)cc1OC(F)F)NC1CCCCC1 | -1% | -13% | -27% | 2%[46.1 µM] | 11µM*
Nc1ncnc2c1nc(Sc1ccc(Cl)cc1)n2[C@H]1OC2COP(=O)(O)O[C@H]2[C@@H]1O (stereo not given in full) | -3% | -13% | · | · | ·
COc1ccc(C(=O)Cn2c(C)nc([N+](=O)[O-])c2Br)cc1 | 3.5µM* | 7.9µM* | ? | -1% | -11%
CCOC(=O)c1oc2ccc(CNC3CCCCC3)c(Cl)c2c1C | -15% | -17% | · | 7.3µM* | ?
COc1ccc(-c2cnc3c(NC=O)cc(-c4cc(OC)c(OC)c(OC)c4)cn23)cc1OC | -12% | -25% | -17% | · | ·
O=C(NC1CCCCC1)N1CCN(C(c2ccccc2)c2ccccc2)CC1 | -11% | -15% | · | ? | 13µM*
Cc1nn(Cc2ccc(Cl)c(Cl)c2)c(C)c1NC(=O)c1sc2ccccc2c1Cl | ? | -36% | 32µM* | -3%[46.1 µM] | ?
O=c1[nH]c2ccccc2n1C1CCN(CCCC(c2ccc(F)cc2)c2ccc(F)cc2)CC1 | -14% | ? | ? | 12µM*! | 10µM*!
CCNC(=O)c1c(NC(=O)c2nc(SC)ncc2Cl)sc2c1CCCC2 | -12% | -12% | · | · | ·
O=C(Nc1ccc(Oc2c(F)c(F)c(F)c(F)c2F)cc1)OC1CCN2Cc3ccccc3N=C12 (stereo not given) | -4% | -13% | 20µM* | ? | ?
CC(=O)Oc1cccc(Nc2ncnc3ccccc23)c1 | · | · | -8% | · | ·
O=C1NC2c3c(I)sc(I)c3C(=O)C2O1 (stereo not given) | 10µM* | ? | 40µM* | ? | 13µM*
O=c1c(N2CCc3ccccc3C2)csc2ccc(Cl)cc12 | -1% | -12% | 29% | · | 0%[46.1 µM]
COCCNC(=O)CSc1nnc(NC(=O)C2CC(=O)N(c3ccccc3OC)C2)s1 (stereo not given) | -9% | -4% | -24% | 3% | 11%
COCc1c(C(=O)OCC(=O)N2c3ccccc3NC(=O)C2(C)C)oc2ccccc12 | · | · | 25µM* | ? | -8%
SMILES | VACV mCherry inh | Vaccinia Venus | FMDV antiviral | MARV entry inh | LASV entry inh
Cn1c(=O)c2nncnc2n(C)c1=O | i | -8% | -16% | 1% | 8%
COC(=O)[C@@]1(C=C2c3ccc(F)cc3[C@@H](OC)[C@@H]2C)[C@@H]2C=CC[C@@H]21 | · | · | · | -19%[14.2 µM] | ·
COC(=O)c1ccccc1NCc1cc(=O)oc2cc(O)c(O)cc12 | 7.1µM* | ? | -9% | ? | ?
O=C(c1ccc(Cl)cc1)N1CCc2c([nH]c3ccccc23)C1C(F)(F)F (stereo not given) | i | -27% | -29% | 11µM* | ?
Cc1ccsc1C1C(C#N)=C(N)Oc2n[nH]c(C)c21 (stereo not given) | -1% | -12% | 32µM* | ? | -4%
Cc1cccc(CS(=O)(=O)c2ncc(Cl)c(C(=O)Nc3nc4ccc(F)cc4s3)n2)c1 | ? | ? | 16µM* | 2%[46.1 µM] | ?
Cc1ccc2c(=O)cc(CSc3nnc(-c4ccccc4)n3C)[nH]c2c1C | 14% | -5% | 35% | · | -20%[46.1 µM]
COc1ccc(C[C@H]2CN3C(=NC[C@@H]3Cc3ccc(O)cc3)N2CCNC(=O)c2ccc(C)c(Br)c2)cc1 | ? | ? | -29% | · | ·
CNC[C@H](CC1CCCCC1)NC[C@H](CO)NCCc1cccc(C(F)(F)F)c1 | ? | 20µM* | -16% | · | ·
CCN(CC)S(=O)(=O)c1ccc(C(=O)NCCSc2c[nH]c3ccccc23)cc1 | 4% | -9% | -10% | -11% | 26µM*
Nc1ccn([C@@H]2O[C@H](CO)[C@@H](O)[C@H]2O)c(=O)n1 | -20% | -14% | -13% | · | ·
COc1ccccc1N1CCN(C(=O)CN2C(=O)c3cccc4cccc(c34)C2=O)CC1 | -16% | -2% | ? | ? | ?
CCOc1ccc(C(=O)Cn2c(=O)n3nc(CCn4nc(C)cc4C)nc3c3cc(OC)c(OC)cc32)cc1 | 3.5µM* | ? | -7% | · | 13%[46.1 µM]
CCC1CCCCN1S(=O)(=O)c1ccc(NC(=O)C2CCCO2)cc1 (stereo not given) | -12% | -3% | -1% | 13% | -25%
O=C(CCl)N1CCN2C(=O)c3ccccc3C12c1ccc(Cl)cc1 (stereo not given) | 4% | -5% | 10µM* | ? | -5%
O=C(c1ccoc1)N1CCOc2ccc(CN3CCC(Oc4cccnc4)CC3)cc2C1 | -7% | 11% | 1% | · | ·
Cc1cc(NC(=O)CSc2ccc(-c3nc4cc(C)c(C)cc4[nH]3)cn2)no1 | · | · | 48% | ? | -2%
COCCN(Cc1nnc(-c2cccs2)o1)C(=O)CN1C(=O)NC2(CCCCC2)C1=O | -22% | -17% | -9% | 2%[46.1 µM] | -4%[46.1 µM]
Cc1cc(Cl)ccc1OCC(=O)NC(=S)Nc1ccccc1N1CCOCC1 | -1% | -8% | 10% | -1% | ?
O=C(Nc1ccc(C#Cc2ccccc2)cc1)C1CC1 | · | · | 47% | 2.3µM* | 4.6µM*
